# Data taken from the supplement of paper PMC9254222.
# The full ranking holds about 1,100 compounds; the median of “Wnt reporter firefly/Renilla luciferase ratio relative to plate median” is about 1.1, and the highest 2% start at about 1.6. The list comes from a sample in which the highest values are over-represented; it also holds similar structures and randomly drawn compounds.
# Tested on: HEK293T (UBE3A T485A transfected, BAR Wnt reporter)
# Experiment: Wnt reporter firefly/Renilla luciferase ratio relative to plate median (fold (linear ratio)); higher = more Wnt/beta-catenin reporter activation
# Settings: 24 h
# Outline: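 HEK293T cells carrying a transfected BAR firefly luciferase Wnt reporter, TK-Renilla and an expression plasmid were exposed to chemicals at 0.01–100 uM for 24 h, with dosing four hours after transfection. Readout used Dual-Glo luciferase. The firefly/Renilla ratio defined Wnt activity and raw Renilla defined cell health, each median-centred per plate. Figures are means of four biological replicates.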
Structure (SMILES),Wnt reporter firefly/Renilla luciferase ratio (concentration: 0.1 uM),Wnt reporter firefly/Renilla luciferase ratio (concentration: 1 uM),Wnt reporter firefly/Renilla luciferase ratio (concentration: 10 uM),Wnt reporter firefly/Renilla luciferase ratio (concentration: 100 uM),Wnt reporter firefly/Renilla luciferase ratio (concentration: 0.01 uM)
CCC(CC)Nc1c([N+](=O)[O-])cc(C)c(C)c1[N+](=O)[O-] [Pendimethalin],0.866,0.946,0.92,1.08,0.882
CNC(=O)N(C)c1nnc(C(C)(C)C)s1 [Tebuthiuron],1.39,1.32,1.67,1.5,1.35
Cc1ccc(N)cc1 [4-Methylaniline],1.14,1.18,1.34,1.79,
CC(C)(OOC(C)(C)c1ccccc1)c1ccccc1 [Dicumyl peroxide],1.15,0.998,0.968,1.39,
O=S(=O)([O-])C(F)(F)C(F)(F)C(F)(F)C(F)(F)C(F)(F)C(F)(F)F.[K+],1.21,0.967,1.07,1.21,
O=C(Oc1ccc(Br)cc1)N1CCN2CCC1CC2,1.11,0.988,1.09,0.334,
CCOP(=S)(Oc1ccc([N+](=O)[O-])cc1)c1ccccc1 (stereo not drawn),1.05,1.07,0.965,0.846,
CO/N=C(/C1=NOCCO1)c1ccccc1Oc1ncnc(Oc2ccccc2Cl)c1F [Fluoxastrobin],1.27,0.946,0.315,1.23,1.16
CCN(CC)C(=O)SCc1ccc(Cl)cc1 [Thiobencarb],1.27,1.52,1.02,1.54,0.948
N#Cc1cc(Br)c(O)c(Br)c1 [Bromoxynil],0.882,0.923,0.998,0.286,0.815
CCNC(=O)NC(=O)/C(C#N)=N/OC [Cymoxanil],1.34,1.15,1.29,1.1,1.42
O=C(O)C(F)(F)C(F)(F)C(F)(F)C(F)(F)C(F)(F)C(F)(F)C(F)(F)C(F)(F)F,1.29,0.95,1.12,0.369,
c1ccc2c(c1)Nc1ccccc1S2 [Phenothiazine],1.08,1.01,0.726,0.188,
Nc1ccc(-c2ccc(N)cc2)cc1 [Benzidine],1.22,1.11,1.23,0.579,
CS/C(C)=N/OC(=O)N(C)SN(C)C(=O)O/N=C(\C)SC [Thiodicarb],1.86,1.6,1.15,,1.53
O=C(O)C(F)(F)C(F)(F)C(F)(F)C(F)(F)C(F)(F)F,1.16,1.48,1.38,2.14,
CO/C=C(/C(=O)OC)c1ccccc1Oc1cc(Oc2ccccc2C#N)ncn1 [Azoxystrobin],1.25,1.04,0.786,0.984,1.4
Cl[C@H]1[C@H](Cl)[C@@H](Cl)[C@H](Cl)[C@@H](Cl)[C@@H]1Cl [beta-Hexachlorocyclohexane],1.05,0.913,1.12,1.03,
ClC1=C(Cl)C(Cl)(Cl)C(Cl)=C1Cl [Hexachlorocyclopentadiene],1.24,0.958,1.02,0.638,
CC1(C)C(C=C(Cl)Cl)C1C(=O)OCc1cccc(Oc2ccccc2)c1 (stereo not drawn) [Permethrin],0.873,1.11,1.19,0.865,0.82
CON=C(C(=O)OC)c1ccccc1CON=C(C)c1cccc(C(F)(F)F)c1 [Trifloxystrobin],1.03,0.939,0.327,,0.871

Structure (SMILES),Wnt reporter firefly/Renilla luciferase ratio (concentration: 0.1 uM),Wnt reporter firefly/Renilla luciferase ratio (concentration: 1 uM),Wnt reporter firefly/Renilla luciferase ratio (concentration: 10 uM),Wnt reporter firefly/Renilla luciferase ratio (concentration: 100 uM),Wnt reporter firefly/Renilla luciferase ratio (concentration: 0.01 uM)
"Clc1ccc(Cl)cc1 [1,4-Dichlorobenzene]",1.45,0.934,1.1,1.39,
O=[N+]([O-])c1cc(C(F)(F)F)c(Cl)c([N+](=O)[O-])c1Nc1ncc(C(F)(F)F)cc1Cl [Fluazinam],0.969,1.24,0.338,,0.902
NCCO.O=C(O)c1nc(Cl)ccc1Cl [Clopyralid-olamine],0.94,1.18,1.56,2.61,0.868
Cc1cccc([N+](=O)[O-])c1 [3-Nitrotoluene],1.02,1.03,0.836,1.17,
N#CC(CCc1ccc(Cl)cc1)(Cn1cncn1)c1ccccc1 (stereo not drawn) [Fenbuconazole],1.01,1.03,0.614,0.347,1.07
CCCCOC(=O)[C@@H](C)Oc1ccc(Oc2ccc(C#N)cc2F)cc1 [Cyhalofop-butyl],0.959,1.06,0.848,0.697,1.1
CC(C)(C)c1ccccc1O [2-tert-Butylphenol],1.53,1.54,1.25,0.813,
"Oc1c(Cl)cc(Cl)cc1Cl [2,4,6-Trichlorophenol]",0.821,1.09,1.37,0.524,
CCCCC(C#N)(Cn1cncn1)c1ccc(Cl)cc1 (stereo not drawn) [Myclobutanil],1,0.933,1.09,0.269,0.908
"CCN(CC)CCO [N,N-Diethylethanolamine]",1.01,1.07,0.956,1.44,
Cc1ccc([N+](=O)[O-])cc1 [4-Nitrotoluene],0.766,0.567,0.741,0.771,
CCOCCOC(C)=O [2-Ethoxyethyl acetate],1.05,0.896,1.18,1.3,
"Cc1cc(C)cc(C)c1 [1,3,5-Trimethylbenzene]",1.01,1.15,1.05,1.12,
Nc1c(Cl)c(Cl)nc(C(=O)O)c1Cl [Picloram],1.47,1,1.13,1.28,0.972
COC(=O)c1ccccc1C(=O)OC [Dimethyl phthalate],1.21,1.21,1.2,1.42,1.03
"Nn1cnnc1 [4-Amino-1,2,4-triazole]",1.22,0.928,1.27,1.43,
CCOP(=S)(OCC)SCSCC [Phorate],1.03,0.934,1.08,1.3,
CCC(=O)Nc1ccc(Cl)c(Cl)c1 [Propanil],1.71,0.955,1.25,0.294,1.31
c1cc2ccc3cccc4ccc(c1)c2c34 [Pyrene],1.09,0.96,1.05,0.354,
N#Cc1cccnc1 [3-Pyridinecarbonitrile],0.974,1.13,1.25,1.35,
Oc1ccc(Cl)cc1Cc1ccccc1 [Clorophene],1.05,1.07,0.943,,0.901
